PGE2 EP2 inh: EP2 receptor (human) inhibition | P43116 | hit rate 0.52% among 260,000 | C6 glioma cells expressing human EP2, cAMP TR-FRET; cells stimulated with saturating PGE2 | inhibition, % at 25 µM;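 active means percent inhibition above 40 after rounding to a whole number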;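 further: rat C6 glioma host cells with rolipram phosphodiesterase inhibitor present; the protocol text gives 20 µM as final concentration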
Target sequence (P43116 whole entry, looked up): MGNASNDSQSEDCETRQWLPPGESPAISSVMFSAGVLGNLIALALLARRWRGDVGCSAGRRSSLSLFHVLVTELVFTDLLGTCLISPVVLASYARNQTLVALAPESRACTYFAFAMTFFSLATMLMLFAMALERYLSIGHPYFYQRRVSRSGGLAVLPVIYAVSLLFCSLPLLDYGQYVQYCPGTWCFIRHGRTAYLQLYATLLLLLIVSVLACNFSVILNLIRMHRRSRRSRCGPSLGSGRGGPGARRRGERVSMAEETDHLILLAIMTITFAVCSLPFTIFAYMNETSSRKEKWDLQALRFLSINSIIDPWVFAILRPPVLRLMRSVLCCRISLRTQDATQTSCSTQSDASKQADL
SKN-1 block: C. elegans SKN-1 inhibition. inhibition, % at 21.8 µM. C. elegans VP596 Pgst-4::GFP/RFP ratio, acrylamide-induced, 24 h. hit rate 0.49% among 360,000. AID 624304;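 active means interference check ratio from 0.5 to 1.5 plus GFP to RFP signal ratio inhibition reaching or exceeding a fixed threshold, cut at about 30% in these data, passing the limit was not always enough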
NR1D1 modulator: modulators of human Rev-erb alpha DNA binding. hit rate 0.79% among 370,000. P20393. activity, % at 10 µM. AID 1259318. Rev-erbα–FITC-DNA binding, fluorescence polarization, 90 min;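 active means activity above about 14%, limit read from the data; passing the limit was not always enough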
EP2 mod: EP2 receptor (human) modulation. P43116. EP2-expressing cells, cAMP HTRF FRET, PGE2 co-stimulation. induction, % at 25 µM. hit rate 0.83% among 260,000. AID 940;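 active means compounds whose cAMP rise, as percent of the full-agonist control response, exceeds 60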;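 further: rat C6 glioma line stably carrying human EP2 under a CMV promoter; the protocol text gives 20 µM as final concentration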
PG9 binder: PG9 antibody binding by small molecule | TR-FRET gp120-PG9 antibody binding | inhibition, % at 6.7 µM | hit rate 0.43% among 360,000 | AID 624416; in the data active means inhibition above about 8.5%
RAM inhibit: blocks the yeast RAM network. S. cerevisiae dse1pr::URA3 reporter, 5-FOA growth OD615, 2 d; analog-sensitive cbk1-as2 kinase mutant strain. inhibition, % at 50 µM. hit rate 1.8% among 190,000;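 active means inhibition above a set limit, 3 SD over mean compound inhibition, cut at about 8.4% in these data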;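 further: inhibition rescues growth on 5-FOA so higher OD means more RAM inhibition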
Numbers stand for hits; n = inactive; x = not tested or not shown; ! = not confirmed by another sample. Sampled rows, rich in hits. Any-hit rate of the full collection: about 2.9%.

SMILES | PGE2 EP2 inh | SKN-1 block | NR1D1 modulator | EP2 mod | PG9 binder | RAM inhibit
CC(=O)Nc1ccc(NC(=O)C2CCN(c3ncccn3)CC2)cc1 | n | x | x | n | x | x
COc1ccc(CNC(=O)CN(Cc2ccc(Cl)cc2)S(=O)(=O)c2ccccc2)cc1 | n | n | n | n | n | 8.6
CCCOC(=O)c1cccc(NC(=O)COc2ccc([N+](=O)[O-])cc2)c1 | n | n | n | n | n | 10
CC1=NN(C(=O)COc2cc(C)ccc2C(C)C)C(O)(c2ccccc2)C1 (configuration not stated) | n | n | n | 61 | n | x
Cc1ncsc1C(=O)N[C@H](Cn1nc(C2CC2)ccc1=O)C(C)C | x | x | x | n | x | x
Clc1ccc(-c2nnc(-c3ccccc3)c(N3CCSCC3)n2)cc1 | n | 38.2 | n | n | n | n
O=C(COC(=O)[C@@H]1CCCN1C(=O)c1cccs1)NCCc1ccccc1 | n | 36 | n | n | n | n
O=C(/C=C/c1ccc(Cl)cc1)Nc1ccc(CN2CCOCC2)cc1 | n | 63 | n | n | n | n
CCOC(=O)COc1ccccc1C1C(C#N)=C(N)OC2=C1C(=O)CC(C)(C)C2 (configuration not stated) | n | x | x | n | x | x
COCCNC(=S)N/N=C/c1ccc(OCc2ccc(C(=O)OC)cc2)c(OC)c1 | n | x | x | n | x | 10
Cc1cccc(C(=O)Nc2cc(OCc3cccc(F)c3)c(Cl)cc2Cl)c1 | n | n | n | n | n | 9.4
Cc1ccc(C(=O)C2=C(O)C(=O)N(c3ncccn3)C2c2ccc(Br)cc2)o1 (configuration not stated) | n | x | x | n | x | x
COc1ccc2cc3c(N)c(C(=O)N4CCCC(C)C4)sc3nc2c1 (configuration not stated) | n | x | x | n | x | x
CCOC(=O)c1cc(C#N)c(SCc2ccc(C#N)cc2)nc1C | n | n | n | n | n | 10
Cc1ccc(SCc2c(C#N)c3ccccc3n2C)cc1 | n | n | n | n | n | 8.7
CN(C)c1ccc(-c2nn3c(C4CCCCC4)nnc3s2)cc1 | n | n | n | n | n | 8.6
C=CCn1c(SCC(=O)Nc2cccc(OC)c2)nc2sc(C)cc2c1=O | n | x | x | n | x | x
Cc1ccccc1-c1nnc(-c2ccc(Cl)cc2)o1 | n | n | x | n | n | n
CC1(c2cc(C(F)(F)F)n3nc(C(=O)N4CCc5c(nc[nH]c5=O)C4)cc3n2)CC1 | n | x | x | n | x | x
Cc1cccc(Nc2nc(N)c([N+](=O)[O-])c(N3CC(C)CC(C)C3)n2)c1 (configuration not stated) | n | n | n | 63 | n | n
Cc1ncc(-c2ccncc2)c(C2CCCN(CC(=O)Nc3ccc4c(c3)OCO4)C2)n1 (configuration not stated) | x | x | x | n | x | x
O=C(N/N=C/c1ccccn1)c1cc(-c2ccc3ccccc3c2)n[nH]1 | 51.0 | n | n | n | n | n
COc1cc(C(=O)NCCC(C)C)ccc1OCc1ccc(Cl)cc1Cl | n | n | n | n | n | 9.8
c1ccc(CSc2nc3ncncc3[nH]2)cc1 | n | n | n | n | n | x
Cc1ccc(CSc2nnc(-c3ccc(S(=O)(=O)N4CCCC4)cc3)o2)cc1 | n | n | n | n | n | 10
SMILES | PGE2 EP2 inh | SKN-1 block | NR1D1 modulator | EP2 mod | PG9 binder | RAM inhibit
CC1CC(C)CN(C(=O)Cn2c(=O)n(CCCC(=O)NCc3ccco3)c(=O)c3sccc32)C1 (configuration not stated) | x | n | n | x | n | x
Cc1ccc2[nH]cc(NC(=O)N3CCn4cnnc4C3)c(=O)c2c1 | n | x | x | n | x | x
N=C1C=CC(=C(c2ccc(N)cc2)c2ccc(N)cc2)C=C1 | n | 60 | n | n | n | x
CC(=O)Nc1ccc(CN2CCc3nc(C)[nH]c(=O)c3C2)cc1 | n | x | x | n | x | x
CCCC(=O)NC1=C(Cl)C(=O)c2ccccc2C1=O | x | n | n | x | n | x
CC(=O)C1=C(C)NC(SCC(=O)c2ccc(F)cc2)=C(C#N)C1c1ccco1 (configuration not stated) | n | n | n | n | n | n
CC1CCN(c2nc3c(c(=O)[nH]2)CN(Cc2ccccc2)CC3)CC1 | n | x | x | n | x | x
COc1cc(NC(=O)c2cccs2)ccc1NC(C)=O | n | x | x | n | x | x
COc1ccc(CSc2nnc(Cc3sc(-c4ccccc4)nc3-c3ccccc3)o2)cc1 | n | n | n | n | n | 9.6
CC(C)NCC(O)c1cc(O)cc(O)c1 (configuration not stated) | n | n | n | 81! | n | x
C=CCn1c(=O)[nH]c2nc3cc(N=CN(C)C)c(C)cc3nc2c1=O | n | n | n | n | n | x
Cc1cc(C(=O)CSc2nnc(-c3cccs3)n2Cc2ccccc2)c(C)n1C | n | 35.8 | n | n | n | n
Nc1[nH]n2c(=O)cc(-c3ccccc3)nc2c1N=Nc1ccc2c(c1)OCO2 | n | x | x | n | x | 10
Cc1cccc(Nc2nc(N)c([N+](=O)[O-])c(NCc3ccco3)n2)c1 | n | n | n | 62 | n | n
O=C(CNCCc1ccc(Cl)cc1)Nc1ccc(N2CCCC2)cc1 | n | x | x | n | x | x
CCOc1ccc(N(CC(=O)Nc2cccc(N(C)S(C)(=O)=O)c2)S(=O)(=O)c2ccccc2)cc1 | n | n | n | n | n | 9.6
Cc1oc(-c2ccc(-c3ccccc3)cc2)nc1CN(C)C1CCOC1 (configuration not stated) | n | 65 | n | n | n | n
CCCCC1OC2(C)OC(=N)C1(C#N)C(C#N)(C#N)C2c1ccccc1 (configuration not stated) | n | 44 | n | n | n | n
Cc1cccc(NC(=O)CSc2nc3ccccc3n2CC(=O)N2CCC(C)CC2)c1C | n | x | x | n | x | x
O=C(c1cc2sccc2n1Cc1ccccc1)N1CCc2ccccc21 | n | n | n | 64 | n | n
Cc1cc(Cl)ccc1OC(C)C(=O)Nc1ccccc1N1CCOCC1 (configuration not stated) | x | n | n | n | n | 9.5
O=C1/C(=C\c2ccc(Br)o2)SC(=Nc2ccccc2)N1c1ccccc1 | n | n | n | n | n | 11
O=C1CC(c2cccc(Cl)c2)Cc2nc(N3CCOCC3)ncc21 (configuration not stated) | n | n | n | n | n | n
Cc1sc(C(=O)Nc2cccs2)c(C#N)c1C | n | x | x | n | x | x
COc1cc(/C=C2/S/C(=N/S(=O)(=O)c3ccccc3)NC2=O)c([N+](=O)[O-])cc1OC | n | n | n | n | n | 9.4
SMILES | PGE2 EP2 inh | SKN-1 block | NR1D1 modulator | EP2 mod | PG9 binder | RAM inhibit
O=C(CNC(=S)N(Cc1ccccc1)Cc1ccccc1F)NCc1ccccc1 | n | n | n | n | n | n
CCN(Cc1ccccc1)C(c1cccs1)c1nnnn1C1CCCCC1 (configuration not stated) | n | n | n | n | n | 9.3
Cn1nccc1C(=O)OCC(=O)Nc1nc(-c2ccccc2)cs1 | n | n | n | n | n | 9.4
Cn1c(=O)c2c(nc(Oc3ccc4c(c3)OCO4)n2Cc2ccc(F)cc2)n(C)c1=O | n | n | n | n | n | n
Cc1ccc(C)c(C(=O)COC(=O)c2cc(Cl)nc3ccccc23)c1 | n | n | n | n | n | 9.6
Cc1cccc(C2(O)CCN(C(=O)c3cc(C(C)C)nn3C)CC2)c1 | n | x | x | n | x | x
CCCCC[C@H](O)/C=C/C1=C(CCCCCCC(=O)O)C(=O)CC1 | n | n | x | 88.6 | x | n
O=C1C=CC(=O)N1c1ccccc1N1C(=O)C=CC1=O | x | n | n | x | n | x
